Source: PubChem BioAssay
Activity calls are given as the source filed them. Unless noted, no stated cut-off is given here; in the data, active means inhibition above about 33%; inactive means the rest.

Key:
[1] = StAR promoter reporter inhibitors, counter-screen for LRH-1 inverse agonist project, cell-based, luminescence, high throughput (AID 651611; in the data active means inhibition above about 28%); settings: StAR promoter luciferase reporter counterscreen, at 3.6 µM, stronger effect = higher value
[2] = target: Nuclear receptor subfamily 5 group A member 2 (Homo sapiens) (UniProt O00482); assay: NR5A2 activity suppression in reporter cells – cell-based, luminescence, confirmation (AID 651613; in the data active means inhibition above about 42%;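 further: HEK293T cells co-transfected with LRH-1 and StAR promoter luciferase reporter; 0% = vehicle wells and 100% = parental cells lacking receptor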); settings: cell-based LRH-1 luciferase reporter, inverse agonism; at 3.6 µM; stronger effect = higher value
[3] = target: Steroidogenic factor 1 (Homo sapiens) (UniProt Q13285); assay: inverse agonism at SF1 nuclear receptor – cell-based, luminescence, high throughput, counter-screen for LRH-1 inverse agonist project (AID 651614; in the data active means inhibition above about 44%;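 further: cells cotransfected with StAR promoter reporter and SF1 expression vector; 0% = vehicle on cells with receptor and 100% = vehicle on cells lacking receptor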); settings: cell-based SF1 luciferase reporter, at 3.6 µM, stronger effect = higher value
[4] = compounds suppressing VP16-driven luciferase signal – cell-based, luminescence, high throughput, counter-screen for LRH-1 inverse agonist project (AID 651615); settings: Gal4-VP16 luciferase reporter cells, at 3.6 µM, stronger effect = higher value

Chain of Nuclear receptor subfamily 5 group A member 2 (Homo sapiens) (O00482 whole entry, looked up): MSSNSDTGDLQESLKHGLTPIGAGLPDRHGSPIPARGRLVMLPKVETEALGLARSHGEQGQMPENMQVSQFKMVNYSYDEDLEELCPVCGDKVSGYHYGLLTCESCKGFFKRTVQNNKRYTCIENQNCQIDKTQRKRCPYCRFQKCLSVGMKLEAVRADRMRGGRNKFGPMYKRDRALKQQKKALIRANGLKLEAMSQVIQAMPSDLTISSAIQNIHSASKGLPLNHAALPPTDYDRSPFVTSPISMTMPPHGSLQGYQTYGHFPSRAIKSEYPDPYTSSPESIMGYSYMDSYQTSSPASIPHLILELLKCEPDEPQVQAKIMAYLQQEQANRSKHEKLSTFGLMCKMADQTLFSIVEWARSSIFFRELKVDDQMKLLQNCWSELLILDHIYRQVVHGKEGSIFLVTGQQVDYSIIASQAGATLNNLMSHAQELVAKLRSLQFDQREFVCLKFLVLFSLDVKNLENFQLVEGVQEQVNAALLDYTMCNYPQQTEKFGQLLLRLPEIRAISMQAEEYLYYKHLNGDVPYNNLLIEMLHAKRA
Chain of Steroidogenic factor 1 (Homo sapiens) (Q13285 whole entry, looked up, the tested form may be a part): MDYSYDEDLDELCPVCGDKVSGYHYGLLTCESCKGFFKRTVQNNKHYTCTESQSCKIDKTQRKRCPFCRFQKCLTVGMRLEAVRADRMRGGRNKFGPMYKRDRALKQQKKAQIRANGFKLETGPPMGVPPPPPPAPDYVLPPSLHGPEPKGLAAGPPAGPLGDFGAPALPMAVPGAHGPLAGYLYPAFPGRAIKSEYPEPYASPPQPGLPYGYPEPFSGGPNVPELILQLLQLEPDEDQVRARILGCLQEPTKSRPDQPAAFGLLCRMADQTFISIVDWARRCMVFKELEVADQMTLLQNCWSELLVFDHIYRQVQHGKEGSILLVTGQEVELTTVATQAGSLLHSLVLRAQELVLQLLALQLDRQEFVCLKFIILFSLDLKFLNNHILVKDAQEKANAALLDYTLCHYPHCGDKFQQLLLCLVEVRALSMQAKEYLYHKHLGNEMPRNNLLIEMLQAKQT

SMILES | inhibition [1] | inhibition [2] | inhibition [3] | inhibition [4]
COCC(C)n1c(-c2ccc3c(c2)NC(=O)CO3)csc1=Nc1ccc(OC(F)F)cc1 (configuration not stated) | 10.3% (inactive) | 79.3% (active) | 69.3% (active) | 34.4% (active)
CC(=O)c1ccc(NC(=S)Nc2cccc3cnccc23)cc1 | 3.88% (inactive) | 5.22% (inactive) | 4.69% (inactive) | 7.24% (inactive)
O=C(CCl)NCCCN(C(=O)C(Cl)Cl)c1ccc([N+](=O)[O-])cc1 | 16.7% (inactive) | 59.2% (active) | 53.5% (active) | -8.07% (inactive)
O=C(c1ccccc1Br)N1CCN(c2ccc([N+](=O)[O-])c(N3CCOCC3)c2)CC1 | 8.23% (inactive) | 42% (active) | 38.9% (inactive) | -4.88% (inactive)
CSc1ccc(COC(=O)c2cc([N+](=O)[O-])ccc2N2CCOCC2)cc1 | 61.7% (active) | 57.5% (active) | 65.8% (active) | 36.6% (active)
CCn1nnc(NC(=O)c2ccc([N+](=O)[O-])o2)n1 | 10.3% (inactive) | 57.8% (active) | 59.9% (active) | -13.8% (inactive)
Cc1ccc(C)c(NC(=O)CSc2nc3[nH]ncc3c(=O)[nH]2)c1 | 6.04% (inactive) | 58.1% (active) | 56% (active) | 7.57% (inactive)
COc1ccc2c(/C=C/c3cc[n+](C)cc3)c[nH]c2c1 | 28.7% (active) | 64.1% (active) | 56.3% (active) | 50.9% (active)
CCOc1ccc(NC(=O)CSc2nc(O)c(C)c(=O)n2-c2ccc(F)cc2)cc1 | 5.33% (inactive) | 60.6% (active) | 50.6% (active) | -14.2% (inactive)
CN(CC(=O)Nc1ccc(N2CCOCC2)cc1)CC(=O)Nc1ccc(N2CCOCC2)cc1 | 4.02% (inactive) | 52.1% (active) | 54.2% (active) | -8.87% (inactive)
O=c1cc(C2CCCCC2)[nH]c(=O)[nH]1 | 10.2% (inactive) | 48.1% (active) | 48% (active) | 2.19% (inactive)
COc1cc(/C=C2/SC(=Nc3ccc(O)cc3)NC2=O)ccc1O | 38.7% (active) | 48.5% (active) | 43.5% (active) | -31.2% (inactive)
CCCc1nnc2n1N=C(c1ccc(OC)c(OC)c1)CS2 | 4.71% (inactive) | 38.7% (inactive) | 26.3% (inactive) | -24.8% (inactive)
CNC(=S)N/N=C/c1cn(Cc2ccc(C)cc2)c2ccccc12 | 2.35% (inactive) | 46.9% (active) | 46.8% (active) | 1.56% (inactive)
CCN(CC)C1Oc2cc3c(cc2C(c2cccc(OC)c2O)C1C)OCO3 (configuration not stated) | 23.9% (inactive) | 53.1% (active) | 72% (active) | 15.5% (inactive)
COc1ccc(S(=O)(=O)Nc2ccc(CC#N)cc2)cc1 | -4.36% (inactive) | 31.7% (inactive) | 29.7% (inactive) | -0.34% (inactive)
Cc1cc(C(=O)N/N=C/c2ccc([N+](=O)[O-])o2)c(C)o1 | 9.16% (inactive) | 71.5% (active) | 65.2% (active) | 3.18% (inactive)
CCc1c(C)nc(SCC(=O)Nc2ccc3c(c2)OCCO3)[nH]c1=O | 14.5% (inactive) | 63.7% (active) | 54.7% (active) | -6.83% (inactive)
COC(=O)c1ccc([C@H](NC(=O)c2ccco2)[C@]2(C)C[C@H]2C2CCCCC2)cc1 | 4.8% (inactive) | 30.3% (inactive) | 21.1% (inactive) | 2.54% (inactive)
COc1ccc(NC(=O)CN2C(=O)NC3(CCCC3)C2=O)cc1 | -8.92% (inactive) | 51.2% (active) | 47.5% (active) | -17.1% (inactive)
Cc1nnc(SCC(=O)Nc2ccc(N3CCN(S(C)(=O)=O)CC3)cc2)o1 | -2.52% (inactive) | 50.8% (active) | 50.2% (active) | -9.83% (inactive)
Cc1ccc(NC(=O)CSc2nnc(CCCCCNC(=O)OC(C)(C)C)o2)c(C)c1 | 12.2% (inactive) | 47.9% (active) | 42.7% (inactive) | 4.4% (inactive)
O=C(Nc1cccc(S(=O)(=O)N2CCCCC2)c1)c1ccc([N+](=O)[O-])o1 | 33.8% (active) | 67.3% (active) | 69.2% (active) | -4.21% (inactive)
